Measurements taken from the supplement of paper PMC11732987, “Enantioselective OTUD7B fragment discovery through chemoproteomics screening and high-throughput optimisation” (Communications Chemistry, 2025).

How the values were obtained:
Test in all cases: log2 ratio of Biotin-Ahx-Ub-VS probe labelling (fragment/DMSO); higher = less target engagement (more negative = stronger competition), active = hit call of the paper (q ≤ 0.05, log2 ratio ≤ -1)
Settings in all cases: compound concentration: 200 uM; treatment time: 3 h
[1] = biological target: T1, ALG13 (UniProt Q9NP73)
T1 sequence (whole entry): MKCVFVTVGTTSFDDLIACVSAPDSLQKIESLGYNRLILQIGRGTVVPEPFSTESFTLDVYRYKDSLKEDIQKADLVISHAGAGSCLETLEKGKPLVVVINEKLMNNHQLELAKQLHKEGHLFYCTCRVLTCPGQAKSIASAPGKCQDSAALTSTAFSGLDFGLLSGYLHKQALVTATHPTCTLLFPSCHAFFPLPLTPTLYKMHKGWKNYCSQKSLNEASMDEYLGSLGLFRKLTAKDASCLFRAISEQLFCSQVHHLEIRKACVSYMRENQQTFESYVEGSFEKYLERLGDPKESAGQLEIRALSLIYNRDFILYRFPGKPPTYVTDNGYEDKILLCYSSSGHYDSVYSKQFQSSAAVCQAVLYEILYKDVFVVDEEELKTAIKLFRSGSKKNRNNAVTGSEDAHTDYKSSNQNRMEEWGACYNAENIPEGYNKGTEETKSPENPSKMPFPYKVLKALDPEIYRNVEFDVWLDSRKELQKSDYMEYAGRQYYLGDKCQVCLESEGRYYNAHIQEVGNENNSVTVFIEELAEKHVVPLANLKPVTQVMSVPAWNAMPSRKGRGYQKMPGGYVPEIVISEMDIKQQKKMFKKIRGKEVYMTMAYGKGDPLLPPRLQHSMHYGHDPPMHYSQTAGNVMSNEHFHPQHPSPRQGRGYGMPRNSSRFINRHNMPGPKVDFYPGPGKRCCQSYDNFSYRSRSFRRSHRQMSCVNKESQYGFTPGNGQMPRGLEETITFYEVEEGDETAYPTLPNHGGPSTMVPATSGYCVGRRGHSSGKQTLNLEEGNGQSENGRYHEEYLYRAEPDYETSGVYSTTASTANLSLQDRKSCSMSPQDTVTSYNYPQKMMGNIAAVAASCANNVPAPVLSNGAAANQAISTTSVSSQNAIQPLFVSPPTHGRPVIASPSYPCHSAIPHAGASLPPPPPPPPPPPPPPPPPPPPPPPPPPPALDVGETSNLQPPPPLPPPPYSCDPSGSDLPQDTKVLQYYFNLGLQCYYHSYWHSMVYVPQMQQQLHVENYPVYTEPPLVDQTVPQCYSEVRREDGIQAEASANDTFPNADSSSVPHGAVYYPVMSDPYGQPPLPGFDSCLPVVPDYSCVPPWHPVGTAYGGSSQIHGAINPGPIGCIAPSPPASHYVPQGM
How it was run: (§1)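 Average log2 ratios of fragment over vehicle were obtained by unpaired t-test from global-median-normalised Spectronaut label-free quantities. Proteins with ≥2 unique peptides were included. HEK293T lysate (495 µg per sample) was treated in triplicate with fragment at 200 µM or vehicle for 3 h, then with Biotin-Ahx-Ub-VS at 0.5 µM final for 1 h, and labelled DUBs were NeutrAvidin-enriched and run by diaPASEF LC-MS/MS.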

[2] = biological target: ATXN3 (UniProt P54252)
ATXN3, sequence (P54252 whole entry): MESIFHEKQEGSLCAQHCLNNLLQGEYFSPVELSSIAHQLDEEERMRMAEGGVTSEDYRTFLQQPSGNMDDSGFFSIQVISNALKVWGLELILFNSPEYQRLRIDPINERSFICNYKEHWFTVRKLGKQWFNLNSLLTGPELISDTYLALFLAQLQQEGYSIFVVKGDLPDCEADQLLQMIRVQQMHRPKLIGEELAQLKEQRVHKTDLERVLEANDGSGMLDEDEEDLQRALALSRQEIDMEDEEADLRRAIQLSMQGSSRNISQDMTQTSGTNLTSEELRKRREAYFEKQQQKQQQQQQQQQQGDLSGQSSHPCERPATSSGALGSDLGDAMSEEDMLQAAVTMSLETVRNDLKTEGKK
How it was run: as §1

[3] = biological target: T2, BAP1 (UniProt Q92560)
T2 sequence (whole entry): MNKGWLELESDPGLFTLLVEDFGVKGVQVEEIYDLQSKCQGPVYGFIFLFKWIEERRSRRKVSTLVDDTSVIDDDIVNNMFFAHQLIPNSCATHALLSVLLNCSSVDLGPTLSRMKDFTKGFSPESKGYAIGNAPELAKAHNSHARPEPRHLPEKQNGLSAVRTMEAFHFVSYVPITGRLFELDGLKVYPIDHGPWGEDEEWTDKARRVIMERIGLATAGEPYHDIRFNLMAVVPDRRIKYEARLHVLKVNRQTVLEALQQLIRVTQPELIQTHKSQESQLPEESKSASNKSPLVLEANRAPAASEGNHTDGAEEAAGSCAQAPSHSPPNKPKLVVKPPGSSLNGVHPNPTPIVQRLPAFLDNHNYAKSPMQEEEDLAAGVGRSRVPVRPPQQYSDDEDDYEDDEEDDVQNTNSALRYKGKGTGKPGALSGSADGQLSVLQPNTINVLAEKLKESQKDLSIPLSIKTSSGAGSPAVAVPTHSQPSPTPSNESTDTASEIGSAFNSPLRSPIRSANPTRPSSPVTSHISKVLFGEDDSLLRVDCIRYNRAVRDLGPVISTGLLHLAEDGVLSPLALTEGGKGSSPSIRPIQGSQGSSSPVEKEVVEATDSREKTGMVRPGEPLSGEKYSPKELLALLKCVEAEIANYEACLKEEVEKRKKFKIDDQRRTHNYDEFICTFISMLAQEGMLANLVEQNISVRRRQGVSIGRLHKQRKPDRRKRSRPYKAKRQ
How it was run: as §1

[4] = biological target: EIF3F (UniProt O00303)
EIF3F, sequence (O00303 whole entry): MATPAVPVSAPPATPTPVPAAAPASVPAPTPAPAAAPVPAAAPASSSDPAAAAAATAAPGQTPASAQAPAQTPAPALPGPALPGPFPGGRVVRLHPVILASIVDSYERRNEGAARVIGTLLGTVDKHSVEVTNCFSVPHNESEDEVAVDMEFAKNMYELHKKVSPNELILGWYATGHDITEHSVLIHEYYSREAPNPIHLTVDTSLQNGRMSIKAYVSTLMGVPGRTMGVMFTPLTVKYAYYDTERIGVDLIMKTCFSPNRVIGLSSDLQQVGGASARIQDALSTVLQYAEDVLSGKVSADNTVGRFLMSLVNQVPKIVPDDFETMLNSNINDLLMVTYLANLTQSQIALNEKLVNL
How it was run: as §1

[5] = biological target: EIF3H (UniProt O15372)
EIF3H, sequence (O15372 whole entry): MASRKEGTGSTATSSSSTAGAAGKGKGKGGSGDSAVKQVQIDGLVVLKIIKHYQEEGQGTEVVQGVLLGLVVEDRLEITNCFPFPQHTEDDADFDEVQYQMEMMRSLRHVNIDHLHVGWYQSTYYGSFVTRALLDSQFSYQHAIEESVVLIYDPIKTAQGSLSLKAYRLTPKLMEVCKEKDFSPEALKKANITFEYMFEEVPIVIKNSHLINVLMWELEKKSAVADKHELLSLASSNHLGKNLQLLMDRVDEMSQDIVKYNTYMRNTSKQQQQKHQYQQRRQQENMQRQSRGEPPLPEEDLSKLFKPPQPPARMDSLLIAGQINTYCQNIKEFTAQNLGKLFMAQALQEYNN
How it was run: as §1

[6] = biological target: T3, FAM105A (UniProt Q9NUU6)
T3 sequence (whole entry): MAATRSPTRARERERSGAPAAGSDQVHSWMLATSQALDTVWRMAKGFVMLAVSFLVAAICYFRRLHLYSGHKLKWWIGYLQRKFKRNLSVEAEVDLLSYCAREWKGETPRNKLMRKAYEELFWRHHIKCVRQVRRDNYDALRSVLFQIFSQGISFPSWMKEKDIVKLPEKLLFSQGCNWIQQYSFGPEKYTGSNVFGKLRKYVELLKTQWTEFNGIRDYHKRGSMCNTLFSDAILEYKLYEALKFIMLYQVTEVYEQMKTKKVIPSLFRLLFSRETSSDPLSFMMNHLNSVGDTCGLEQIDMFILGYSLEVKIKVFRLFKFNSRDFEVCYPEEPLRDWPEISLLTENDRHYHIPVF
How it was run: as §1

[7] = biological target: OTUB1 (UniProt Q96FW1)
OTUB1, sequence (Q96FW1 whole entry): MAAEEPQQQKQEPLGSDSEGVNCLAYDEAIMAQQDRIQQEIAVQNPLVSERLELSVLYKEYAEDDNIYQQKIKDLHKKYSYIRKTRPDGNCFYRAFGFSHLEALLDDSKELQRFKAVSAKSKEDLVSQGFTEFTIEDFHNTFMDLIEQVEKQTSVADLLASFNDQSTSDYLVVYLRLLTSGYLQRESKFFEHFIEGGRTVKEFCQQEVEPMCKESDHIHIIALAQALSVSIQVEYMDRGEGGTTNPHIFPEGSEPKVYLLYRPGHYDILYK
How it was run: as §1

[8] = biological target: T4, OTUD4 (UniProt Q01804)
T4 sequence (whole entry): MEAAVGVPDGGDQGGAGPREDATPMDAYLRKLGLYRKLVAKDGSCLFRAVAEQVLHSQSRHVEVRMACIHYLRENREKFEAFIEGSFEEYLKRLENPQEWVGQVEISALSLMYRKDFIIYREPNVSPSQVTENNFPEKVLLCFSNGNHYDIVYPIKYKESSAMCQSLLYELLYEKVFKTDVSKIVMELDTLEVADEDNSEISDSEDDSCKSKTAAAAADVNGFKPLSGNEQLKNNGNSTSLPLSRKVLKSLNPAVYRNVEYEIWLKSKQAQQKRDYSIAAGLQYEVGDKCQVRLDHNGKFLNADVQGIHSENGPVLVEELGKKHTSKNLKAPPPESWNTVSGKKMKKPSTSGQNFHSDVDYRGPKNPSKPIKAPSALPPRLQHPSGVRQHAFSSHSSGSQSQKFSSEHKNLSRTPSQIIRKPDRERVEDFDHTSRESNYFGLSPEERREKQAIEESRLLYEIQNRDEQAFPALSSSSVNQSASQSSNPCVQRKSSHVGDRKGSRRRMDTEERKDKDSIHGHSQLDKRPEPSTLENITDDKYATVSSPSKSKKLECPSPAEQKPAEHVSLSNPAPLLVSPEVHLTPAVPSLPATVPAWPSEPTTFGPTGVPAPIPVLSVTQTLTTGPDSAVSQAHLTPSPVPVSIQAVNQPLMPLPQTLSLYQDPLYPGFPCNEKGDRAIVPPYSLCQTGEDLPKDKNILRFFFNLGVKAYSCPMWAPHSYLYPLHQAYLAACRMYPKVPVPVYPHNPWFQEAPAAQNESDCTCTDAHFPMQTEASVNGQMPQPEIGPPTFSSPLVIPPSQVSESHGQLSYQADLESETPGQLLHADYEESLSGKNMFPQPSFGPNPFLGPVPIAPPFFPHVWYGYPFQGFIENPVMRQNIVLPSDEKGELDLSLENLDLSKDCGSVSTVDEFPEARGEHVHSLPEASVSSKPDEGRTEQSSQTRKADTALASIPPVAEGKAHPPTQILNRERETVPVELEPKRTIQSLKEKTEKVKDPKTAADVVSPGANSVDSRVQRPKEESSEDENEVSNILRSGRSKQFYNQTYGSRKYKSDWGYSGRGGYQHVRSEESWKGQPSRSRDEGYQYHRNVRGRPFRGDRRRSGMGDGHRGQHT
How it was run: as §1

[9] = biological target: T5, OTUD5 (UniProt Q96G74)
T5 sequence (whole entry): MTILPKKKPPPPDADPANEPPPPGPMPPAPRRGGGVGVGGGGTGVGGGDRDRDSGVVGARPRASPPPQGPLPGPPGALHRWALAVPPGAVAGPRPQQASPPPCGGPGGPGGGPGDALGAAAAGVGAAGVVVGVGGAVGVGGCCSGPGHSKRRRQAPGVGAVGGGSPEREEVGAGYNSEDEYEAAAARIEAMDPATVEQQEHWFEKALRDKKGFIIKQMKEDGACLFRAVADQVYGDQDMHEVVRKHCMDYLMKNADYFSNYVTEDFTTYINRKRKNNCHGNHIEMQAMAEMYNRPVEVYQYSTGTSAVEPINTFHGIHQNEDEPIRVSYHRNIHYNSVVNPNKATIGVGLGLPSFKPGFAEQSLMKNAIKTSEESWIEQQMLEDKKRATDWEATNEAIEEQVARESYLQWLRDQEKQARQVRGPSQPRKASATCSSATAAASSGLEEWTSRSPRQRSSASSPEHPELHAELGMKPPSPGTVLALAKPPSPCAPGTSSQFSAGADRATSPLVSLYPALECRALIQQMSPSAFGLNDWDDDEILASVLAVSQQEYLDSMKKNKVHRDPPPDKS
How it was run: as §1

Measured: log2 ratio of Biotin-Ahx-Ub-VS probe labelling

Cc1nc(-c2cccc(NC(=O)CCl)c2)cs1
inactive: [1] 0.3 | [2] -0.742 | [4] -0.303 | [5] 0.167 | [6] 0.000667 | [7] -0.0946 | [8] -0.305 | [9] -0.539
active: [3] -3.5
